# According to PubChem BioAssay (NCATS):
# Inconclusive results are not listed. Entries that show only a call come without a potency. The source made the active and inactive calls. Calls come from the whole dose curve; as a rule, active = well fitted cell-killing curve with a large enough effect; inconclusive = small, poorly fitted or top-dose-only effect, or effect the other way; inactive = flat fitted curve, though single readings scatter.
# Tested on: OV90
# Assay: Primary qHTS to identify gynecologic anti-cancer compounds using libraries of approved drugs and bioactive compounds (AID 1345084); note: nearly all actives have a fitted effect of over 55% in size
# Conditions: Gynecologic cancer cell panel viability, ATPlite luminescence, 48 h; series mostly up to 57.5 µM
# Procedure, shortened: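 Cells, 1,000 per well, plated 16 h, then exposed 48 h at 37 C to compounds. Viability by ATPlite luminescence after 15 min at room temperature.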
row,SMILES,Potency
1,CCc1ccc(C2CCNCC2)cc1,inactive
2,C[C@]12CC[C@H]3[C@@H](CCC4=CC(=O)CC[C@@H]43)[C@@H]1CC[C@@H]2O,inactive
3,Cc1ccc(N=CN(C)C=Nc2ccc(C)cc2C)c(C)c1,inactive
4,COP(=O)(OC)OC=C(Cl)Cl,inactive
5,CCN1CCCC1CNC(=O)C(O)(c1ccccc1)c1ccccc1 (stereo unspecified),inactive
6,CN(C)C(=O)Oc1cc(OC(=O)N(C)C)cc(C(O)CNC(C)(C)C)c1 (stereo unspecified),inactive
7,O=C1CN2CCOC2(c2ccccc2Cl)c2cc(Cl)ccc2N1 (stereo unspecified),inactive
8,COP(=S)(OC)Oc1ccc(Sc2ccc(OP(=S)(OC)OC)cc2)cc1,inactive
9,COCC(=O)N(c1c(C)cccc1C)C(C)C(=O)OC (stereo unspecified),inactive
10,NC(=O)OCCCc1ccccc1,inactive
11,CCN(CC)CCOC(=O)C(C)(c1ccccc1)c1ccccc1,inactive
12,CCOP(=S)(OCC)O/N=C(\C#N)c1ccccc1,inactive
13,O=C(CCCCl)c1ccc(F)cc1,inactive
14,C[N+]1(C)[C@@H]2CC[C@H]1CC(OC(=O)C(CO)c1ccccc1)C2 (stereo partly specified),inactive
15,CC1=C2[C@H]3OC(=O)[C@@H](C)[C@@H]3CC[C@@]2(C)C=CC1=O,inactive
16,Sc1ccccc1Cl,inactive
